This is an account of results in PubChem BioAssay (NCI).

Assay [1] in a line: NCI Yeast Anticancer Drug Screen. Data for the rad50 strain (AID 155).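 Also: 0% = growth of vehicle-only cultures of the same strain.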 To be noted: S. cerevisiae rad50 strain growth inhibition; at 50.0 µM; hits give high values. In outline: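 Genetically altered yeast (DNA repair pathway); compound treatment; growth inhibition vs vehicle ctrl.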
Assay [2] can be described thus: NCI Yeast Anticancer Drug Screen. Data for the mec2-1 strain (AID 157). To be noted: S. cerevisiae mec2-1 strain, at 50.0 µM, hits give high values. A digest of the protocol:
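Strain: mec2-1 (DNA repair/cell cycle alteration). Compound exposure, then growth measured; inhibition expressed relative to vehicle.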

Assay [3] can be described thus: NCI Yeast Anticancer Drug Screen. Data for the sgs1 mgt1 strain (AID 161).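 Also: 0% = growth of cultures given vehicle only.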 To be noted: S. cerevisiae sgs1 mgt1 strain, at 50.0 µM, hits give high values. A digest of the protocol: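 Inhibition of yeast growth, normalised to vehicle-treated controls, is reported for a strain bearing genetic alterations in DNA damage repair.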
Assay [4] can be described thus: NCI Yeast Anticancer Drug Screen. Data for the cln2 rad14 strain (AID 165).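 Also: 0% = growth equal to vehicle treated cultures.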 To be noted: S. cerevisiae cln2 rad14 strain, at 50.0 µM, hits give high values. In outline:
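Compounds are applied to the cln2 rad14 yeast strain, and growth is then compared with that of vehicle-treated cultures to give inhibition.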

The nature of assay [5]: NCI Yeast Anticancer Drug Screen. Data for the bub3 strain (AID 167). To be noted: S. cerevisiae bub3 mutant strain, at 50.0 µM, hits give high values. In outline: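 Yeast carrying a defined mutation is treated with each compound, and growth is compared with that of vehicle-exposed cells to give inhibition.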
Assay [6] can be described thus: NCI Yeast Anticancer Drug Screen. Data for the mlh1 rad18 strain (AID 175). The note with it: S. cerevisiae mlh1 rad18 strain growth inhibition; at 50.0 µM; hits give high values. In outline:
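Read-out is yeast growth inhibition, calculated against vehicle-only controls. The compound was applied to a strain engineered with DNA damage repair alterations.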

About 79,000 compounds went through this panel and 15% of them were active in at least one assay; those are over-represented in the sample as a whole. A number with no mark means an inactive call. Calls of active or inactive are those of the source. Rule as the data show it: active = growth inhibition above about 70%; inactive = the rest.

Regarding `Nc1ccc(C(=O)NN2C(=O)C(Cl)C2c2ccccc2)cc1` (stereo unspecified), the growth inhibition was -30.2% in assay [1]; -31.8% in assay [2]; -62.5% in assay [3]; -1.8% in assay [4]; -30.4% in assay [5]; -38.2% in assay [6].

In the case of `CCCS(=O)(=O)N/N=C(\C)c1cccs1`, the growth inhibition in assay [1] was 3.65%; in assay [2], -8.1%; in assay [3], 3.25%; in assay [4] it was -35.5%; in assay [5] it was 1.35%; in assay [6] it was -4.2%.

As for `O=c1cc(CNC2CC3CCC2C3)[nH]c(=O)[nH]1` (stereo unspecified), the growth inhibition in assay [1] is 7.35%; in assay [2], -1.2%; in assay [3], -4.25%; in assay [4], -3.45%; in assay [5], 0.2%; in assay [6], -0.2%.

Consider `Cc1ccc(N=C2OC(=O)c3ccccc32)cc1`, for which the growth inhibition is -3.8% in assay [1]; -4% in assay [2]; 0.1% in assay [3]; -39.5% in assay [4]; 9.9% in assay [5]; 32.7% in assay [6].

As to `CC(=O)OCCNc1ccccc1`, the growth inhibition in assay [1] is -5.05%; in assay [2], 0.2%; in assay [3] it was 10.2%; in assay [4] it was -5%; in assay [5], -2.75%; in assay [6] it was 20.3%.

For `O=C(O)CNC(=O)C(Cc1ccccc1)NC(=O)CNC(=O)C(CSC(c1ccccc1)c1ccccc1)NC(=O)C(CSC(c1ccccc1)(c1ccccc1)c1ccccc1)NC(=O)OCc1ccccc1` (stereo unspecified), the growth inhibition in assay [1] was -0.75%; in assay [2], 27%; in assay [3] it was 23.4%; in assay [4], -17.2%; in assay [5], -9.55%; in assay [6] it was 44.1%.

As for `O=C(O)C(C(=O)O)C1CCCCC1`, the growth inhibition in assay [1] was -14.6%; in assay [2] it was -20.6%; in assay [3], -20.6%; in assay [4] it was -0.95%; in assay [5], -6.5%; in assay [6] it was -15.8%.

On to `CC(=O)O/C1=C\CCCCCCCCCC1`, for which the growth inhibition in assay [1] was 6.95%; in assay [2], -27.5%; in assay [3] it was 28.3%; in assay [4], 18.9%; in assay [5], 13.5%; in assay [6], -1.45%.

Turning to `c1ccc(N2CCN(CCCN3CCc4c([nH]c5ccccc45)C3c3cccnc3)CC2)cc1` (stereo unspecified), the growth inhibition in assay [1] was -5.55%; in assay [2] it was -18.1%; in assay [3], -18.8%; in assay [4], 14.1%; in assay [5] it was -7.9%; in assay [6], -1.8%.

In the case of `CNS(=O)(=O)c1ccc(N)cc1`, the growth inhibition in assay [1] was -2.9%; in assay [2], -5.6%; in assay [3], 2.8%; in assay [4] it was -27.2%; in assay [5], 3.15%; in assay [6] it was 2.9%.

In the case of `CCOC1NC(=O)Oc2ccccc21` (stereo unspecified), the growth inhibition in assay [1] was 4.2%; in assay [2], 0.5%; in assay [3], 8.1%; in assay [4] it was 7.35%; in assay [5], 10.9%; in assay [6], -37.4%.

Turning to `Cc1ccccc1/C=C/C(=O)c1ccccc1`, the growth inhibition in assay [1] was 45.2%; in assay [2] it was 24.6%; in assay [3] it was 40.8%; in assay [4] it was 1.8%; in assay [5] it was 11.4%; in assay [6], 20%.

On to `O=[N+]([O-])c1ccc(P(=O)(Nc2ccc(Cl)cc2)Nc2ccc(Cl)cc2)cc1`, for which the growth inhibition was 95.7% (active) in assay [1]; 96.8% (active) in assay [2]; 95.1% (active) in assay [3]; 91.8% (active) in assay [4]; 94.8% (active) in assay [5]; 97.1% (active) in assay [6].

Consider `COc1cc(/C=C/Cc2cc3c(cc2OCCO)OCO3)cc(OC)c1OC`, for which the growth inhibition in assay [1] is -1.05%; in assay [2], 0.3%; in assay [3] it was 7.6%; in assay [4], -11.7%; in assay [5], -4.65%; in assay [6], 19.6%.

As for `CCOC(=O)/C=C(\N)c1ccccc1`, the growth inhibition in assay [1] is -7.8%; in assay [2], -13.2%; in assay [3] it was -15.6%; in assay [4], -43.8%; in assay [5], -30.4%; in assay [6], -6.8%.

As to `Cc1ccccc1-n1c(C)nc(-c2ccccc2)cc1=O`, the growth inhibition is -23.4% in assay [1]; -47.2% in assay [2]; -4.9% in assay [3]; 15.5% in assay [4]; -9.4% in assay [5]; 2.8% in assay [6].

Turning to `O=C(Cl)c1c(F)c(F)c(F)c(F)c1F`, the growth inhibition in assay [1] was -29.6%; in assay [2] it was -26.1%; in assay [3], -7.4%; in assay [4] it was 19.4%; in assay [5], 1.25%; in assay [6] it was -18.9%.

As to `COC(=O)/C(C)=C1\C=C(C)CC(C)(C)C1`, the growth inhibition in assay [1] was -4.3%; in assay [2], -25.1%; in assay [3], -10.6%; in assay [4], 1%; in assay [5], -23.9%; in assay [6], -2.3%.

Turning to `CCOc1ccc(NC(=O)Oc2ccc(-c3ccccc3)cc2)cc1`, the growth inhibition was 15.8% in assay [1]; 33.5% in assay [2]; 24.4% in assay [3]; -12% in assay [4]; 56.7% in assay [5]; 48.1% in assay [6].

Take `COC1OC(=O)c2cccc3cccc1c23` (stereo unspecified): the growth inhibition in assay [1] was -9.3%; in assay [2] it was -14.8%; in assay [3], -8.2%; in assay [4], -7.5%; in assay [5], -2.4%; in assay [6], -18.7%.

With `CC1(C)C(OS(C)(=O)=O)C(C)(C)C1OS(C)(=O)=O` (stereo unspecified), the growth inhibition is 3.75% in assay [1]; -20.6% in assay [2]; 13.7% in assay [3]; 9.45% in assay [4]; 8.4% in assay [5]; -12.9% in assay [6].
